Source: PubChem BioAssay
The list shows a part of the results. Active and inactive are the calls of the source. Rule as the data show it, unless noted: active = activation above about 8.9%; inactive = the rest.

Assays:
[1] = target: Glutathione S-transferase omega-1 (Homo sapiens) (UniProt P78417); assay: GSTO1 inhibitor hit confirmation, counter-screen for RBBP9 inhibitor project, biochemical, fluorescence polarization, triplicate (AID 2176;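 active = inhibition above the primary screen's cutoff, its mean inhibition plus 3 SD, cut at about 35% in these data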;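 also: loss of polarization as inhibitors block binding of rhodamine sulfonate ester activity probe; 0% = GSTO1 with DMSO and 100% = wells lacking GSTO1 enzyme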); settings: recombinant GSTO1, probe fluorescence polarization; at 5.96 µM; hits give high values
[2] = target: Protein-arginine deiminase type-4 (Homo sapiens) (UniProt Q9UM07); assay: human PAD4 inhibitors, confirmation, biochemical, fluorescence polarization (AID 488796;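 active = mean inhibition across replicates above the hit cutoff set by the earlier primary screen, cut at about 15% in these data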;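 also: inhibitors block active-site labeling by the probe so polarization falls; 0% = PAD4 with probe and DMSO and 100% = probe without PAD4 enzyme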); settings: recombinant PAD4, RCA probe fluorescence polarization; at 6.36 µM; hits give high values
[3] = target: Serine protease HTRA1 (Homo sapiens) (UniProt Q92743); assay: HTRA1 protease inhibitors, retest, confirmation, biochemical, fluorescence polarization (AID 540248;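 active = mean inhibition over three repeats above a set limit taken from the earlier primary screen, cut at about 37% in these data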;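 also: 0% = HTRA1 with DMSO and 100% = wells lacking HTRA1; inhibitors block probe binding so polarization drops and inhibition rises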); settings: recombinant HTRA1, FP-rhodamine activity-based probe, at 5.96 µM, hits give high values
[4] = target: (Lyso)-N-acylphosphatidylethanolamine lipase (Mus musculus) (UniProt Q8VD66); assay: ABHD4 inhibitors, retest, confirmation, biochemical, fluorescence polarization, mouse (AID 720658;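 active = mean inhibition across replicates above the hit cutoff set in the primary screen, cut at about 30% in these data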;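 also: 0% = wild-type ABHD4 with DMSO and 100% = catalytically dead S159A mutant with DMSO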); settings: purified mABHD4, FP-Rh probe fluorescence polarization; at 8.92 µM; hits give high values
[5] = system: HIV-1 integrase (multimerization); assay: HIV-1 IN multimer formation enhancers, counter-screen for LEDGF/p75 integration inhibitor project, biochemical, TR-FRET (AID 1053131); settings: TR-FRET HIV-1 integrase multimerization, at 7.7 µM, hits give high values
[6] = TR-FRET optical interference artefacts, confirmation, artefact control for LEDGF/p75-dependent integration inhibitor project, biochemical, HIV-1 IN multimerization (AID 1053135;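 active = inhibition above the mean over all tested compounds plus 3 SD, which no compound reached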;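 also: 0% = integrase with antibodies and DMSO and 100% = antibodies without integrase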); settings: TR-FRET optical interference counterscreen, at 7.7 µM, hits give high values
[7] = system: HIV-1 integrase / human LEDGF/p75 complex; assay: inhibitors of HIV-1 IN-LEDGF/p75 DNA integration, confirmation, biochemical, TR-FRET (AID 1053136; in the data active = inhibition above about 14%); settings: TR-FRET LEDGF/p75-dependent HIV-1 integration, at 3.7 µM, hits give high values
[8] = system: Fam108b (Abhd17b) serine hydrolase [Mus musculus]; assay: mouse Fam108b serine hydrolase inhibitors, confirmation, counter-screen for RBBP9 inhibitor project, biochemical, fluorescence polarization, triplicate (AID 1978;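 active = inhibition above a limit from the primary screen, the mean over all compounds plus 3 SD, cut at about 19% in these data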;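 also: 0% = median of active Fam108b wells and 100% = catalytically dead S170A mutant; inhibitors free the probe so polarization falls as inhibition rises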); settings: recombinant Fam108b, FP-Rh probe fluorescence polarization; at 9.51 µM; hits give high values
[9] = target: Platelet-activating factor acetylhydrolase (Homo sapiens) (UniProt Q13093); assay: pPAFAH (PLA2G7) enzyme inhibitors, confirmation, biochemical, fluorescence polarization, human (AID 463230;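 active = mean inhibition of the triplicate above the hit cutoff set for the earlier primary screen, cut at about 25% in these data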;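 also: 0% = enzyme with DMSO and 100% = wells lacking pPAFAH enzyme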); settings: recombinant pPAFAH, FP-Rh probe fluorescence polarization; at 3.39 µM; hits give high values
[10] = compounds interfering with TAMRA-BSA probe, counter-screen for TCR-CD3 interaction inhibitor project, biochemical, fluorescence, TAMRA-labeled BSA (AID 652035; in the data active = inhibition above about 23%;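 also: 0% = buffer low control and 100% = reference high control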); settings: TAMRA-labeled BSA probe fluorescence counterscreen; at 9.4 µM; hits give high values
[11] = system: T-cell receptor (TCR)-CD3 interaction, human; assay: TCR-CD3 interaction inhibitors, retest, confirmation, biochemical, fluorescence, TAMRA-labeled TCR probe (AID 652036; in the data active = inhibition above about 19%); settings: TAMRA-labeled TCR probe fluorescence binding assay; at 9.4 µM; hits give high values
[12] = growth loss of phage-infected E. coli expressing H. pylori AddAB, confirmation, AddAB inhibitor project, absorbance, E. coli V3065, T4 phage, triplicate (AID 488942;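 active = mean inhibition above a set limit taken from the earlier primary screen, cut at about 13% in these data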;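 also: higher means less bacterial growth since AddAB block lets phage replicate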); settings: OD, at 11.9 µM, hits give high values, T4 phage with gene 2 nonsense mutations
[13] = growth loss of RecBCD+ E. coli with mutant T4 phage, counter-screen for AddAB inhibitor project, absorbance, V66 E. coli (AID 488955;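 active = mean inhibition above the mean of solvent-only control wells plus 3 SD, cut at about 4% in these data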;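 also: optical density read after an 18 h incubation at 37 °C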); settings: OD growth, at 11.9 µM, hits give high values
[14] = bacterial viability inhibition counter-screen, confirmation, counter-screen for AddAB inhibitor project, absorbance (AID 488956; in the data active = inhibition above about 25%); settings: absorbance (AddAB counterscreen), at 11.9 µM, hits give high values
[15] = growth loss of phage-infected RecBCD+ E. coli, confirmation, RecBCD inhibitor project, absorbance, E. coli V66, T4 gene 2 phage (AID 651982;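 active = mean inhibition over triplicates exceeding the hit threshold derived in the original primary screen, cut at about 11% in these data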); settings: E. coli V66 + T4 2- phage, growth OD; at 11.9 µM; hits give high values
[16] = E. coli viability inhibition, counter-screen for RecBCD inhibitor project, absorbance, high throughput (AID 651983; in the data active = inhibition above about 20%;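 also: E. coli strain V66 grown with compound alone and no phage infection; 0% = bacteria with DMSO vehicle only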); settings: absorbance (OD) growth, at 11.9 µM, hits give high values
[17] = growth loss of phage-infected AddAB-carrying E. coli, confirmation, counter-screen for RecBCD inhibitor project, absorbance, E. coli V3065, T4 phage (AID 651984;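 active = mean inhibition above the solvent-only control wells' mean plus 3 SD, cut at about 22% in these data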;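 also: higher means less bacterial growth from phage killing when AddAB is blocked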); settings: E. coli expressing H. pylori AddAB + T4 phage, OD growth; at 11.9 µM; hits give high values; gene 2 mutant T4, recBCD-deleted host
[18] = target: Protein phosphatase methylesterase 1 (Homo sapiens) (UniProt Q9Y570); assay: PME-1 inhibitor activity retest, confirmation, biochemical, fluorescence polarization, FP-Rh probe, triplicate (AID 2171;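 active = inhibition above the hit cutoff set in the earlier primary screen, cut at about 27% in these data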;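 also: 0% = enzyme with DMSO and 100% = wells lacking PME-1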); settings: recombinant PME-1, FP-Rh probe fluorescence polarization; at 5.9 µM; hits give high values
[19] = KLF5 expression inhibitors, confirmation, DLD-1 cells, luminescence (AID 1834;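 active = inhibition above a set limit taken from the earlier primary screen, cut at about 63% in these data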;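 also: 0% = DMSO wells and 100% = LY294002 at 200 µM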); settings: DLD-1 KLF5 promoter firefly luciferase reporter, at 4 µM, hits give high values
[20] = cytotoxicity in rat IEC-6 cells, cytotoxicity control for KLF5 inhibitor project, cell-based, luminescence, triplicate (AID 1905; in the data active = inhibition above about 23%;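 also: cells exposed to compounds for 48 hours before viability read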); settings: IEC-6 rat intestinal cells, viability luminescence; at 4 µM; hits give high values
[21] = target: Bcl-2-like protein 1 (Homo sapiens) (UniProt Q07817); assay: Bcl-xL inhibitors blocking Bim BH3 binding, confirmation, counter-screen for MCL1 inhibitor project, biochemical, fluorescence polarization (AID 2166;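 active = inhibition above a cutoff equal to the mean inhibition of all tested compounds plus 3 SD, cut at about 30% in these data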); settings: GST-Bcl-xL / FITC-Bim BH3 peptide FP binding; at 10.9 µM; hits give high values
[22] = target: Induced myeloid leukemia cell differentiation protein Mcl-1 (Homo sapiens) (UniProt Q07820); assay: inhibitors of MCL1 binding to BIM-BH3, confirmation, biochemical, fluorescence polarization, triplicate (AID 2168;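 active = inhibition above the average of all tested compounds plus 3 SD, cut at about 40% in these data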;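 also: 0% = DMSO wells and 100% = unlabeled Bim-BH3 control peptide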); settings: GST-MCL1 / FITC-Bim-BH3 fluorescence polarization; at 10.9 µM; hits give high values
[23] = STAT1 signaling activators, confirmation, cell-based, HTS, luciferase reporter (AID 1262;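 active = activation above a set limit carried over from the earlier primary STAT1 screen, cut at about 140% in these data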;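 also: simple ratio to median IFN-gamma plus DMSO wells so 0% means no light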); settings: NIH 3T3 STAT1-luciferase reporter, IFN-gamma potentiation, luminescence; at 5.7 µM; hits give high values; 100% = IFN-gamma EC80 alone, no compound
[24] = NF-kB reporter activators, TNF-alpha stimulated, counter-screen for STAT1 activator project, cell-based, HEK293T, luciferase luminescence (AID 1306;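 active = activation above the mean of solvent-only control wells plus 3 SD, set per campaign, cut at about 130% in these data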;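 also: TNF-alpha given at a submaximal dose yielding about 80% of full reporter signal; values are well signal over median control so 100% means no change and 0% no light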); settings: at 5.7 µM, hits give high values, 100% = TNF-alpha with vehicle only
[25] = target: Signal transducer and activator of transcription 3 (Homo sapiens) (UniProt P40763); assay: STAT3 reporter activation by STAT1 hits, confirmation, counter-screen for STAT1 activator project, U3A cells, luciferase, luminescence (AID 1316;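 active = activation above the solvent-only control well mean plus 3 SD, set per plate batch, cut at about 110% in these data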;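 also: 0% = no luminescence and 100% = median IL-6 plus DMSO wells; higher means more STAT3 reporter activation so hits are non-selective activators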); settings: IL-6, luminescence, at 5.7 µM, hits give high values, 100 = IL-6 alone, no compound effect, cells lack STAT1
[26] = target: Nuclear receptor coactivator 1 (Homo sapiens) (UniProt Q15788); assay: SRC1 coactivator transcriptional activity inhibitors, confirmation, cell-based, luminescence, quadruplicate (AID 588820;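 active = mean inhibition above 46.68%, the untreated control wells mean plus 3 SD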;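 also: 0% = DMSO wells and 100% = gossypol 36 µM treated wells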); settings: HEK293 GAL4-SRC1 luciferase reporter, at 3.6 µM, hits give high values
[27] = VP16 transactivation inhibitors, counter-screen for SRC1 inhibitor project, cell-based, luminescence, high throughput (AID 588824; in the data active = inhibition above about 25%); settings: cell-based VP16 transactivation luciferase luminescence; at 3.6 µM; hits give high values
[28] = StAR promoter reporter inhibitors, counter-screen for LRH-1 inverse agonist project, cell-based, luminescence, high throughput (AID 651611; in the data active = inhibition above about 28%); settings: StAR promoter luciferase reporter counterscreen, at 3.6 µM, hits give high values
[29] = target: Nuclear receptor subfamily 5 group A member 2 (Homo sapiens) (UniProt O00482); assay: LRH-1 (NR5A2) inverse agonists, retest, confirmation, cell-based, luminescence (AID 651613; in the data active = inhibition above about 42%;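 also: HEK293T cells co-transfected with LRH-1 and StAR promoter luciferase reporter; 0% = vehicle wells and 100% = parental cells lacking receptor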); settings: cell-based LRH-1 luciferase reporter, inverse agonism; at 3.6 µM; hits give high values
[30] = target: Steroidogenic factor 1 (Homo sapiens) (UniProt Q13285); assay: SF1 (NR5A1) inverse agonists, counter-screen for LRH-1 inverse agonist project, cell-based, luminescence, high throughput (AID 651614; in the data active = inhibition above about 44%;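 also: cells cotransfected with StAR promoter reporter and SF1 expression vector; 0% = vehicle on cells with receptor and 100% = vehicle on cells lacking receptor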); settings: cell-based SF1 luciferase reporter, at 3.6 µM, hits give high values
[31] = VP16 transactivation reporter inhibitors, counter-screen for LRH-1 inverse agonist project, cell-based, luminescence, high throughput (AID 651615; in the data active = inhibition above about 33%); settings: Gal4-VP16 luciferase reporter cells, at 3.6 µM, hits give high values

Glutathione S-transferase omega-1 (Homo sapiens), sequence (P78417 whole entry, looked up): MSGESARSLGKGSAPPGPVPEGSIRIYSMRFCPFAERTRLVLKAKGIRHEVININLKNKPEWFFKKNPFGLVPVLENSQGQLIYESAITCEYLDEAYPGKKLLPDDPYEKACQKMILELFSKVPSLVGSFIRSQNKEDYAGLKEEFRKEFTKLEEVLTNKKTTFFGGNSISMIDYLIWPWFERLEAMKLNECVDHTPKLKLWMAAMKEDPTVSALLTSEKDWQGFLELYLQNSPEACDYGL
(Lyso)-N-acylphosphatidylethanolamine lipase (Mus musculus), sequence (Q8VD66 whole entry, looked up): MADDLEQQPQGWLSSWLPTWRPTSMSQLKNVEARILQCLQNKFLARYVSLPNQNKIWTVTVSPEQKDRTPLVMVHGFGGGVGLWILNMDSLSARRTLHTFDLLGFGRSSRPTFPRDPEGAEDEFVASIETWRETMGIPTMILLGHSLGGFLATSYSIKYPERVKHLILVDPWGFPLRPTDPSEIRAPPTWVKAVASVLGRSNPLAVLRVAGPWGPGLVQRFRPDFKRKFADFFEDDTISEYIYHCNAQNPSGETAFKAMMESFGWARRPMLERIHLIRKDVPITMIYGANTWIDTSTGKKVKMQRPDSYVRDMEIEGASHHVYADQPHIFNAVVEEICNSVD
Platelet-activating factor acetylhydrolase (Homo sapiens), sequence (Q13093 whole entry, looked up): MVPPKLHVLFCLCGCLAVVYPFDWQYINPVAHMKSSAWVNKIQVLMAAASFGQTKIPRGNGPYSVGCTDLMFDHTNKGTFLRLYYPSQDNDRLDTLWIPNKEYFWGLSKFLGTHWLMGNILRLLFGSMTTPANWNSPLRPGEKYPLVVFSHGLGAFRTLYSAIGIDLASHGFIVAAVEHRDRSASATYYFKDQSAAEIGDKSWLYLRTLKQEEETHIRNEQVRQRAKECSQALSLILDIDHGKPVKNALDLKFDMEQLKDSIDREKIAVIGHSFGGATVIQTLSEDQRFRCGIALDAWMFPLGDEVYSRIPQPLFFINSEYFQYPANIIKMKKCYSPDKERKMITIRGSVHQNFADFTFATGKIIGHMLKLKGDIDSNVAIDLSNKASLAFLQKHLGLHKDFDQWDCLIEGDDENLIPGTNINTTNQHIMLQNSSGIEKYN
Protein-arginine deiminase type-4 (Homo sapiens), sequence (Q9UM07 whole entry, looked up): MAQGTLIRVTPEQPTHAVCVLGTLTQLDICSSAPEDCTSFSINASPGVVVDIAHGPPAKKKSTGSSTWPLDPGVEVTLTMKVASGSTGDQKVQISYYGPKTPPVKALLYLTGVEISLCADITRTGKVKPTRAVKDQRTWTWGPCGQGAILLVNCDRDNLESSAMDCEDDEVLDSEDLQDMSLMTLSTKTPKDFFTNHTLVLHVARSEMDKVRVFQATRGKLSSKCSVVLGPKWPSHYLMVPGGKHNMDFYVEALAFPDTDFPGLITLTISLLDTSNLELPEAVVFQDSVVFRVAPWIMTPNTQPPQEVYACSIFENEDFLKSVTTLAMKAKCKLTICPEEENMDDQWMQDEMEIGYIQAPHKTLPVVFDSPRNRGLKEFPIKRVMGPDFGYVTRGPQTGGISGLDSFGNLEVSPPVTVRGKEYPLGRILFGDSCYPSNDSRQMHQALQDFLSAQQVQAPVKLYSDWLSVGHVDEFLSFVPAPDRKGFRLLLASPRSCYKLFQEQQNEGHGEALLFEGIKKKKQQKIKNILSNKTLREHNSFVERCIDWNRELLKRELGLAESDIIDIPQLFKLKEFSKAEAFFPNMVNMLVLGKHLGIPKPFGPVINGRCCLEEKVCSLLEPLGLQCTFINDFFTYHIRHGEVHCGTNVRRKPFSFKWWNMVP
Steroidogenic factor 1 (Homo sapiens), sequence (Q13285 whole entry, looked up, the tested form may be a part): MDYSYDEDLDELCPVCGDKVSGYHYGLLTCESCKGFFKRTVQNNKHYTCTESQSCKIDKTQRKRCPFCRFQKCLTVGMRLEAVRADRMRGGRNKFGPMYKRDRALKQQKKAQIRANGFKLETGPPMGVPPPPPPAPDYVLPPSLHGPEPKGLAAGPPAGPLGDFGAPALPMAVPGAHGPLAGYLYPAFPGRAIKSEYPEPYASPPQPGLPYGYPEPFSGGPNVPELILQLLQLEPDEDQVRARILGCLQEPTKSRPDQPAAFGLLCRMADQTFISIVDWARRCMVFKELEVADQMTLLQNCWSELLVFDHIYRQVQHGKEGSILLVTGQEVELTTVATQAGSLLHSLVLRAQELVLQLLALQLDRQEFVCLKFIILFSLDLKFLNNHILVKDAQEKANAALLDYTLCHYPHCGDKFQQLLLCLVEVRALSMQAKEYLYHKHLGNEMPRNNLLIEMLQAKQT
Protein phosphatase methylesterase 1 (Homo sapiens), sequence (Q9Y570 whole entry, looked up): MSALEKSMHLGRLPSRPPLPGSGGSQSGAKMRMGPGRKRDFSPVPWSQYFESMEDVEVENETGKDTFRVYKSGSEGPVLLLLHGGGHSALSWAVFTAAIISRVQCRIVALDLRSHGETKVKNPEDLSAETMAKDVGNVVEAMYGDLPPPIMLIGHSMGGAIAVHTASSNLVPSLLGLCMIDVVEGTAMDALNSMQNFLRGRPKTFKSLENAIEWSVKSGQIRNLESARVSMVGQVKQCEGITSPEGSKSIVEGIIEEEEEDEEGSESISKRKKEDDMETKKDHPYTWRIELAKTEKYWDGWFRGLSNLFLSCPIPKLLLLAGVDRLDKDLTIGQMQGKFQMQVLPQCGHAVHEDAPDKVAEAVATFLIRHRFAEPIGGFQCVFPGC
Nuclear receptor coactivator 1 (Homo sapiens), sequence (Q15788 whole entry, looked up, the tested form may be a part): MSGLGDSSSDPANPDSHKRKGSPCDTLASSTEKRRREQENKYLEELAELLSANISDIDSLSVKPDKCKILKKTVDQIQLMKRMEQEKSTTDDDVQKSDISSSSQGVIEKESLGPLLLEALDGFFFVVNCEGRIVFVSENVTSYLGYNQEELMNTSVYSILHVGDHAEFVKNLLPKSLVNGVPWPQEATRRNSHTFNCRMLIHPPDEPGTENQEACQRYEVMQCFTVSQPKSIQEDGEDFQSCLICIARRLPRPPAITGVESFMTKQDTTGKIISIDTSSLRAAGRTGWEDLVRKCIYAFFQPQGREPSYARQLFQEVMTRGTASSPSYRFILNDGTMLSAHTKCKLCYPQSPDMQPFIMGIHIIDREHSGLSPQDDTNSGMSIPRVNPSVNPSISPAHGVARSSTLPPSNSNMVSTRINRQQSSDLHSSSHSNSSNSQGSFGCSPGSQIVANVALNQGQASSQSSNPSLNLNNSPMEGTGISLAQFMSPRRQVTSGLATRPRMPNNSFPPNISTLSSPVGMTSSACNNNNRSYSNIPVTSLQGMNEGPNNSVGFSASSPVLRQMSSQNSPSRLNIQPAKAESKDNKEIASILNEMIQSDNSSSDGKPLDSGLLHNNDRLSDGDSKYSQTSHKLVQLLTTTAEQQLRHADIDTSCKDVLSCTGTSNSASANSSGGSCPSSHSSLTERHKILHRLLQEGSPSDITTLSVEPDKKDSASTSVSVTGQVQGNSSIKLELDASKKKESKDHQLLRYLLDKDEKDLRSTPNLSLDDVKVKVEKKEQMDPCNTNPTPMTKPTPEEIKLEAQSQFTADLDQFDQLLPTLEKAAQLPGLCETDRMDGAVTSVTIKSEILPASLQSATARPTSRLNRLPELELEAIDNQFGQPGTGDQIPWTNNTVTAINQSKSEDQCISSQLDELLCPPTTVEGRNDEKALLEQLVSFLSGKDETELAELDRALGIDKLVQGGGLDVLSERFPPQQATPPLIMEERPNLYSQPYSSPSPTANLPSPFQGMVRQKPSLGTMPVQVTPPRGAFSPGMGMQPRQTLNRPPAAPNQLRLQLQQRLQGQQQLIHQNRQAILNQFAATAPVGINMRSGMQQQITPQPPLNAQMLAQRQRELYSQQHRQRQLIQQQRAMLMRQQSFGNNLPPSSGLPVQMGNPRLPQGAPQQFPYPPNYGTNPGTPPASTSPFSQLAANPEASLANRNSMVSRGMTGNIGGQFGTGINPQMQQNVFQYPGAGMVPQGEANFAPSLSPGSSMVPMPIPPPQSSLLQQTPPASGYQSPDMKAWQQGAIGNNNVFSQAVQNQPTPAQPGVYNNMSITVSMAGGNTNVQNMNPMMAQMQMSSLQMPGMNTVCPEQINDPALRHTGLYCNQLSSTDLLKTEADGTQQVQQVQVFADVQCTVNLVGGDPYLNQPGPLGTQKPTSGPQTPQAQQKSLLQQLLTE
Bcl-2-like protein 1 (Homo sapiens), sequence (Q07817 whole entry, looked up): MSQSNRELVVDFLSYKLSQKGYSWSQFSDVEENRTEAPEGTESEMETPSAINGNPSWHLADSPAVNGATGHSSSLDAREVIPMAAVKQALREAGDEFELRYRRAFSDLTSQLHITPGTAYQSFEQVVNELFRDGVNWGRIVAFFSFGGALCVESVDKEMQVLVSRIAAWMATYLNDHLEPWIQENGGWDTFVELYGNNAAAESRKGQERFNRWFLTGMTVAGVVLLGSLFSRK
Nuclear receptor subfamily 5 group A member 2 (Homo sapiens), sequence (O00482 whole entry, looked up): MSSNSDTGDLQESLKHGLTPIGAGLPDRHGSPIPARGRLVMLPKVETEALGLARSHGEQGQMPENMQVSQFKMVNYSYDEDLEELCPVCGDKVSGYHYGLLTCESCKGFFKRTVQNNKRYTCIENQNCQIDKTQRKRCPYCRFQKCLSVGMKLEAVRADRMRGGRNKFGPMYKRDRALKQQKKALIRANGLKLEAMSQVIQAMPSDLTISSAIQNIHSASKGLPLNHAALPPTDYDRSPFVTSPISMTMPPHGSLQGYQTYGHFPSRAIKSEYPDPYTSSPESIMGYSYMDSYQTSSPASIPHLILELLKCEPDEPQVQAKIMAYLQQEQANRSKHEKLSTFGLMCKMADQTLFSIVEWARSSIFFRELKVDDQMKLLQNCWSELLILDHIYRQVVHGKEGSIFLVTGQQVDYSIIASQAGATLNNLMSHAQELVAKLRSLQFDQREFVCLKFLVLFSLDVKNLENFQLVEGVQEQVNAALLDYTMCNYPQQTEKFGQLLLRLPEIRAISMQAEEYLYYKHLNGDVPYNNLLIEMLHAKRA

Clc1ccc(C2=CSC3=Nc4cccc5cccc(c45)N23)cc1
active: inhibition [1] 85.1% | inhibition [4] 37.5% | inhibition [7] 24.5%
inactive: inhibition [2] -2.56% | inhibition [3] 13.7% | activation [5] 2.48% | inhibition [6] -8.94%

Nc1ccc2nc3c(=O)[nH]c(=S)[nH]c3nc2c1
inactive: inhibition [10] 10.6% | inhibition [6] -245%
active: inhibition [8] 44.2% | inhibition [1] 62% | inhibition [9] 32.2% | inhibition [2] 45.3% | inhibition [11] 120% | inhibition [4] 53.5% | activation [5] 48.6% | inhibition [7] 83%

CN(C)[C@@H]1C(=O)C(C(N)=O)=C(O)[C@@]2(O)C(=O)C3=C(O)c4c(O)ccc(Cl)c4[C@@H](O)[C@H]3C[C@@H]12
active: inhibition [12] 102% | inhibition [13] 100% | inhibition [14] 101% | inhibition [15] 102% | inhibition [16] 104% | inhibition [17] 102%
inactive: inhibition [1] 24.2% | inhibition [9] -0.22% | inhibition [10] -3.91% | inhibition [11] 1.29% | inhibition [4] 17.2% | activation [5] 6.8% | inhibition [6] -24.2% | inhibition [7] 1.42%

Cc1ccc(-c2cnc(NC(=O)CCC(=O)N(C)Cc3ccccc3)n2C)cc1
inactive: activation [5] 0.12% | inhibition [6] -0.61% | inhibition [7] -6.89%

COc1ccc(Cn2cc(CN3CCS(=O)(=O)N(Cc4ccc(-c5cccc(Cl)c5)cc4)C(C)C3=O)nn2)cc1 (centres undefined)
inactive: activation [5] -2.68% | inhibition [6] 13.6% | inhibition [7] -1.87%

CCOC(=O)c1ccc(Nc2cc3ccccc3c(=O)[nH]2)cc1
inactive: activation [5] -1.62% | inhibition [6] 8.23%
active: inhibition [18] 53.9% | inhibition [7] 29.8%

Clc1cc(NC2CCCCC2)ncn1
inactive: activation [5] -0.3% | inhibition [6] 1.2% | inhibition [7] -4.64%

COCCn1nnnc1C(c1cc2ccc(OC)cc2[nH]c1=O)N1CCc2ccccc2C1 (centres undefined)
inactive: activation [5] 0.07% | inhibition [6] -0.28% | inhibition [7] 0.92%

Cc1cc(C(=O)NN=C/C=C/c2ccco2)n[nH]1
active: activation [5] 10.3%
inactive: inhibition [6] -36.8% | inhibition [7] 6.81%

Cc1ccc(N=C2NC(=O)/C(=C/C=C/c3ccco3)S2)cc1C
active: inhibition [9] 31.1% | activation [5] 13.8% | inhibition [7] 45.2%
inactive: inhibition [6] -49.5%

Oc1cccc(/C=N/Nc2ccc(Cl)nn2)c1O
active: inhibition [19] 93.5% | inhibition [9] 29.2% | inhibition [12] 42.9% | inhibition [13] 15.7% | inhibition [17] 26% | activation [5] 10.1%
inactive: inhibition [20] 0.35% | inhibition [1] 7.85% | inhibition [14] 20.9% | inhibition [15] 7.26% | inhibition [16] 9.97% | inhibition [6] -36.1% | inhibition [7] 10.1%

O=S(=O)(Nc1ccc(O)c2ccccc12)c1ccc(OC(F)(F)F)cc1
inactive: activation [5] 1.57% | inhibition [6] -5.75% | inhibition [7] 8.79%
active: inhibition [1] 38.2% | inhibition [2] 15%

C=CCn1c(=S)[nH]c2scc(-c3ccco3)c2c1=O
inactive: inhibition [21] 23.3% | inhibition [22] 37.9% | inhibition [9] 14.1% | activation [5] 4.85% | inhibition [6] -24.4%
active: inhibition [8] 78.1% | inhibition [7] 75.9%

Cc1ccc(-c2nn(-c3ccccc3)cc2/C=C2\SC(=S)N(CCCCCC(=O)O)C2=O)o1
inactive: inhibition [6] -492%
active: activation [5] 97.9% | inhibition [7] 41.5%

Cc1cc(=O)oc2c3c(cc(OCC(=O)N[C@H](C(=O)O)c4ccccc4)c12)OC(C)(C)CC3
inactive: activation [5] -0.04% | inhibition [6] 0.3% | inhibition [7] -1.12%

Cc1cc(C(=O)N/N=C/c2ccc(O)c([N+](=O)[O-])c2)c(C)n1-c1ccc(F)cc1
active: inhibition [3] 120% | inhibition [4] 74% | activation [5] 14.2% | inhibition [7] 17.8%
inactive: inhibition [6] -71.4%

CCC(=O)NC(=Nc1nc2ccccc2s1)NC(=O)CC
active: activation (% of control) [23] 216% | activation (% of control) [24] 138% | activation (% of control) [25] 112%

O=C(Nc1ccc(Cl)cn1)c1cnn2cccnc12
active: activation (% of control) [23] 171% | activation (% of control) [25] 111%
inactive: activation (% of control) [24] 128%

Cn1ccc(=Nc2ccc(NC(=O)c3ccc(N=c4ccn(C)c5ccc([N+](=O)[O-])cc45)cc3)cc2)cc1
inactive: inhibition [16] -7.32% | activation [5] -0.71% | inhibition [6] 2.56%
active: inhibition [12] 99.9% | inhibition [13] 101% | inhibition [14] 101% | inhibition [15] 101% | inhibition [17] 102% | inhibition [7] 21%

COc1ccc2[nH]c3c(C)c4cc[n+](C)cc4c(C)c3c2c1
inactive: inhibition [26] 27.3% | inhibition [6] -47.7%
active: inhibition [27] 45% | inhibition [28] 49.8% | inhibition [29] 103% | inhibition [30] 51.9% | inhibition [31] 75% | activation [5] 9.5% | inhibition [7] 42.7%
